Bioassay records deposited in PubChem by National Center for Advancing Translational Sciences (NCATS).
Peg3 imprint: qHTS Assay for Compounds that Induce Erasure of Genomic Imprints; mouse ES Peg3-LacZ reporter, beta-gal luminescence, 40 h; Potency, µM (highest dose often 60.7 µM), for the others: at the top dose activity change, positive = activation, most hits filed as activators; actives 0.02% (n = 110,000)
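Readout: BetaGlo luminescence (5 min, room temp) for LacZ from the normally silent maternal Peg3 allele in female Peg3LacZ-Neo ES cells. Cells 300/well, 40 h, 37C, 5% CO2. Data normalized per plate to negative controls.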
p53ts 39C tox: qHTS Screen for Compounds that Selectively Target Cancer Cells with p53 Mutations: Cytotoxicity of p53ts Cells at the Nonpermissive Temperature. Potency, µM (highest dose often 46.1 µM), inactives show at the top dose activity change, negative = cell killing, actives largely listed as cytotoxic. AID 902, 2007. H1299-p53A138V viability at 39C, ATP luminescence, 24 h. actives 1.5% (n = 130,000); further: on the % scale 0 is the no-effect control and ±100 the full control effect; nearly all actives have a fitted effect of over 55% in size
IkB sig inh: IkB Signaling | ABC-DLBCL IkBa-CBG/CBR dual luciferase ratio, 4 h; response scale: scaled: untreated 0%, proteasome inhibitor 100% | Potency, µM (series often up to 57.1 µM), without a hit: top-dose IkBa stabilization activation | actives 0.04% (n = 110,000); active means well fitted curve in the direction sought with a large enough effect in the signal ratio, not every such curve was filed as active; inconclusive means small, poorly fitted or top-dose-only effect, or a change in a side signal; the % refers to the signal ratio;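 further: the direction sought is a rising ratio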
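In this assay, an IκBα–CBG68 fusion accumulates when IKK-driven degradation is blocked; native CBR normalizes for cell number. OCI-Ly3 cells were treated 4 h with compound and doxycycline, then green and red light read after Chroma-Glo addition.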
p53ts 32C tox: qHTS Screen for Compounds that Selectively Target Cancer Cells with p53 Mutations: Cytotoxicity of p53ts Cells at the Permissive Temperature; H1299-p53A138V at 32C, ATP luminescence viability, 24 h; Potency, µM (highest dose often 46.1 µM), for the others: at the top dose activity change, negative = cytotoxicity, most hits filed as cytotoxic; actives 0.93% (n = 130,000);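 further: 0% = DMSO and -100% = full killing by reference compound; nearly all actives have a fitted effect of over 55% in size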
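Viability by ATPlite luminescence after 24 h compound treatment (up to 46 uM) at the permissive 32C. Cells are H1299 carrying p53 A138V. Scale runs from DMSO basal to 100 uM tamoxifen as full kill; AC50 from Hill fits.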
* = called active by the depositor; ? = inconclusive; . = no result shown; ! = a repeat was not active; [ ] = another dose, or the depositor's remark. Most compounds without a hit are left out; they make up all but 1.7% or so of the library. Unless noted, the call rests on the fitted dose curve; in most records, active means well fitted curve in the direction sought with a large enough effect; inconclusive means small, poorly fitted or top-dose-only effect, or another doubt; inactive means no such curve, though single readings can be large; an effect the other way counts as inactive or inconclusive. Potency means the concentration at half of the fitted maximal effect.

SMILES	Peg3 imprint	p53ts 39C tox	IkB sig inh	p53ts 32C tox
Cc1cc(NC(=O)CN2C(=O)c3cccnc3Sc3ccccc32)ccc1Br	-9%[10.9 µM]	-7%	?	21%
Cn1c(-c2ccccc2)cnc1SCc1nc2ccccc2c(=O)[nH]1	-50%	?	1%	13µM*
CC1(C)CC(=O)c2sc(NC(=O)c3cccs3)nc2C1	.	1.6µM*	.	1.6µM*
O=C(Nc1ccc2nc(SCC(=O)N3CCc4ccccc43)sc2c1)c1ccc(F)cc1	-21%[10.9 µM]	13µM*	-3%	-18%
COc1ccc(CNC(=O)c2nc(SCc3ccc(C)cc3)ncc2Cl)cc1	-13%[10.9 µM]	-23%	0%	-6%
OC(CN1CCNCC1)Cn1c2ccc(Br)cc2c2cc(Br)ccc21 (centres undefined)	-42%	13µM*	.	?
Cc1ccc2c(c1)c(C)c(C)n2CC(O)CN1CCOCC1 (centres undefined)	-6%	-9%	1%	5%
COc1ccc(NC(=O)CSc2nnc3scc(-c4ccc(Cl)cc4)n23)cc1	-13%[10.9 µM]	13µM*	?	?
COc1cc(N)c(Cl)cc1C(=O)CCC1CCN(CCNS(C)(=O)=O)CC1	-10%	-7%	0%	-1%
N#CCCS(=O)(=O)c1nnnn1-c1ccccc1	-27%	20µM*	?	?
Cc1cc(C(=O)Nc2sc3c(c2C#N)CCCC3)no1	-53%	13µM*	0%	6.3µM*
O=C(/C=C\c1ccc(O)c(O)c1)O[C@H]1C[C@@](O)(C(=O)O)C[C@H](O)[C@@H]1O	.	.	-1%[11.4 µM]	.
CCc1ccccc1-n1c(SCC(=O)Nc2ccc(C)cc2)nc2n[nH]c(C)c2c1=N	-12%[10.9 µM]	-6%	?	-17%
Cc1ccc(CS(=O)(=O)c2ncc(Cl)c(C(=O)Nc3nnc(C(C)C)s3)n2)cc1	-31%[10.9 µM]	5µM*	0%	13µM*
COc1ccccc1C(=O)Nc1ccc2c(c1)nc1n2CCSC1	-51%	3.2µM*	6%	4µM*
COC(=O)c1c(SCC(=O)Nc2cc(C)cc(C)c2)[nH]c2ccccc2c1=O	-8%[10.9 µM]	13µM*	?	?
CCc1ccccc1NC(=O)c1ccc2c(c1)nnn2C1CCCC1	16%[10.9 µM]	-23%	0%	2%
CN=c1scc(C)n1/N=C/c1ccc(O)cc1	-48%	?	0%	7.9µM*
OC1c2ccccc2-c2nc3ccccc3cc21 (centres undefined)	-86%	10µM*	.	?
Cn1c(SCc2cccc(F)c2)nc2c([nH]c3ccccc32)c1=O	-4%[10.9 µM]	-23%	0%	2%
CCCCOC(=O)c1cccc(NC(=O)/C=C/c2ccccc2Cl)c1	-20%[10.9 µM]	?	?	?
Cc1nc(-c2ccccc2)sc1-c1ccc(SCC(=O)Nc2cccc(C(F)(F)F)c2)nn1	-15%[10.9 µM]	10µM*	0%	-9%
COc1ccc(-c2cc(C(F)(F)F)nc(SCCC(=O)Nc3ccccc3F)n2)cc1	-8%[10.9 µM]	-1%	1%	-2%
CCOc1ccc(C2=C(C(C)=O)Sc3nnc(C)n3N2C(C)=O)cc1	-17%[10.9 µM]	-34%	?	-3%
NC(=O)/N=N/C(N)=O	-25%	2%	0%	1%[1.84 µM]
SMILES	Peg3 imprint	p53ts 39C tox	IkB sig inh	p53ts 32C tox
CCc1ccc(OCC(=O)Nc2ccc(Cl)c(-c3nc4cc(C)cc(C)c4o3)c2)cc1	-10%[10.9 µM]	-16%	-1%	3%
COc1ccc(/C=C/C(=O)Nc2cccc(F)c2)cc1	-44%[10.9 µM]	7.9µM*	?	10µM*
COc1ccc(C(=O)CC2(O)C(=O)N(Cc3ccccc3)c3ccc(Br)cc32)cc1 (centres undefined)	-12%[10.9 µM]	13µM*	?	15%
CSc1ccc(CCNC(=O)C2=C(C)C(=O)OC23CCCCC3)cc1	23%[10.9 µM]	-2%	?	3%
COc1ccc2nc(NC(=O)c3ccoc3C)sc2c1	-93%	?	?	7.9µM*
N#Cc1c(/N=C/c2ccc(Br)s2)sc2c1CCC2	.	12%	.	-1%
Cc1ccc(NC(=O)Nc2ccc3nc(N4CCN(C)CC4)cc(C)c3c2)cc1C	-6%[10.9 µM]	13µM*	?	?
Cc1nn(-c2ccc(N3CCCC3)nn2)c(C)c1CCC(=O)NCc1ccccc1F	-11%[10.9 µM]	-21%	0%	-3%
COc1ccccc1-c1nnc(C2CCN(C(=O)c3cccc(Cl)c3)CC2)o1	-9%[10.9 µM]	-1%	?	2%
CCCCCCc1ccc(-c2ncc(N)cn2)cc1	-24%	-3%	-1%	3%
Cc1cccc(-c2nnc(NC(=O)c3ccc(Cl)cc3)o2)c1	1%	?	7.9µM*	6%
Cc1ccc2oc(-c3cccc(NC(=O)c4ccc(N5CCC(C)CC5)c([N+](=O)[O-])c4)c3)nc2c1	-13%[10.9 µM]	27%	0%	0%
Cc1cc(C)c(Cn2c(C(O)c3ccccc3)nc3ccccc32)c(C)c1 (centres undefined)	25%[10.9 µM]	3.2µM*	?	-16%
COc1ccccc1-c1nc2c(c(SCC(=O)Nc3ccccc3F)n1)Cc1c(CO)cnc(C)c1O2	-13%[10.9 µM]	-10%	-2%	-1%
O=C(Nc1nc2n(n1)C(c1ccccc1)C=C(c1ccccc1)N2)c1ccccc1 (centres undefined)	-20%[10.9 µM]	8%	?	7%
O=C(Nc1cccc(-c2nc3cc(Cl)ccc3o2)c1)c1ccc(F)cc1	-14%[10.9 µM]	?	?	-17%
COc1ccc(-c2nc3ccccc3s2)cc1NC(=O)c1ccc(F)cc1	-4%[10.9 µM]	13µM*	-4%	-13%
CC(C)(C)C(=O)Nc1ccc(-c2nc3ccccc3s2)cc1	-74%[10.9 µM]	0.32µM*	-1%	0.32µM*
O=C(CSc1nc2ccsc2c(=O)n1-c1ccc(Br)cc1)NCc1ccc(Cl)cc1	27%[10.9 µM]	23%	0%	5%
Cc1nn(Cc2ccc(Cl)cc2)c(C)c1NC(=O)c1cc(-c2ccc3c(c2)OCO3)on1	-45%	?	13%	?
COc1ccc(NC(=O)N2CCCC3(CCN(C(=O)c4cccc(F)c4)CC3)C2)cc1	.	11%	0%[11.4 µM]	0%
COc1ccc(CN(C(=O)Nc2cccc(Cl)c2)c2ccccn2)cc1OC	-11%[10.9 µM]	-11%	-3%	-1%
CCOc1ccc(NC(=O)Cn2c(=O)n(-c3ccccc3)c(=O)c3ccc(C(=O)NCc4ccc5c(c4)OCO5)cc32)cc1	-5%[10.9 µM]	13µM*	5%	?
COc1ccc(-n2c(=O)c(-c3cccs3)nc3cnc(N4CCN(C)CC4)nc32)cc1	2%	-13%	4%[11.4 µM]	-2%
CCOC(=O)c1ccc(-c2ccc(/C=C(\C#N)c3nc4ccc(C)cc4[nH]3)o2)cc1	-41%[10.9 µM]	3.2µM*	?	?
O=C(NC(=S)N(CCc1ccccc1)CCc1ccccc1)c1ccco1	.	11µM*	.	-10%
O=C(NCc1cccc(Cl)c1)c1ccc(NC(=O)N2CC3CCCN3c3ccccc32)cc1 (centres undefined)	-7%[10.9 µM]	5%	?	-2%
